# Assay results: paper PMC7862700, “An all-to-all approach to the identification of sequence-specific readers for epigenetic DNA modifications on cytosine”
# Columns and labels:
# Assay in all cases: DAPPL (digital affinity profiling via proximity ligation, sequencing); 10 mM Tris-HCl pH 7.5, 50 mM NaCl, 1 mM DTT, 4% glycerol, room temperature, 30 min; GST-TFs on glutathione beads, 16-mer random dsDNA library, 0.1% formaldehyde crosslink after washing; high values mean tight binding
# Conditions in all cases: protein: recombinant; tags: N-terminal GST; dsDNA, one strand shown
# FLI1 = target: T1, FLI1 (Homo sapiens, UniProt Q01543 1-452)
# T1 sequence: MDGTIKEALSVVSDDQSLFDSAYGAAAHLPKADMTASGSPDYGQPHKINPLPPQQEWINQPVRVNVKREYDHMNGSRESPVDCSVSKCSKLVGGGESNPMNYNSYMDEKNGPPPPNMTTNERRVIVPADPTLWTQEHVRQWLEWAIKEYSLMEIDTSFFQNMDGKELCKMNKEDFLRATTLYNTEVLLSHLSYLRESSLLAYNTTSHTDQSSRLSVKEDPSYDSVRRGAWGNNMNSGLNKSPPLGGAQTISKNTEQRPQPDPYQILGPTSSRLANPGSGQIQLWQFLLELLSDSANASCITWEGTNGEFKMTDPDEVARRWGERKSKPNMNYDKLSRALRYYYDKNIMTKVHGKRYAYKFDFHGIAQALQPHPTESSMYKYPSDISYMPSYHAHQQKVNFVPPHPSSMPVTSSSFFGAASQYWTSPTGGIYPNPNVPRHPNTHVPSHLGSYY
# Summary of the method: (§1)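 Pools of DNA-barcoded human transcription factors, expressed in yeast as GST fusions on glutathione beads and combined with a tag-only sample, were incubated with 200 nmole of a 16-mer random double-stranded DNA library. Incubation took 30 min at room temperature in Tris/NaCl/DTT/glycerol buffer and was followed by washing, 0.1% formaldehyde crosslinking, proximity ligation (BsaI/T4 ligase, 1 h, 37 °C), PCR amplification and sequencing on an Illumina NextSeq500. Binding signal is the ratio of a hexamer's read frequency for a factor to its frequency for the tag-only sample.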
# ELK1 = target: T2, ELK1 (Homo sapiens, UniProt P19419 1-428)
# T2 sequence: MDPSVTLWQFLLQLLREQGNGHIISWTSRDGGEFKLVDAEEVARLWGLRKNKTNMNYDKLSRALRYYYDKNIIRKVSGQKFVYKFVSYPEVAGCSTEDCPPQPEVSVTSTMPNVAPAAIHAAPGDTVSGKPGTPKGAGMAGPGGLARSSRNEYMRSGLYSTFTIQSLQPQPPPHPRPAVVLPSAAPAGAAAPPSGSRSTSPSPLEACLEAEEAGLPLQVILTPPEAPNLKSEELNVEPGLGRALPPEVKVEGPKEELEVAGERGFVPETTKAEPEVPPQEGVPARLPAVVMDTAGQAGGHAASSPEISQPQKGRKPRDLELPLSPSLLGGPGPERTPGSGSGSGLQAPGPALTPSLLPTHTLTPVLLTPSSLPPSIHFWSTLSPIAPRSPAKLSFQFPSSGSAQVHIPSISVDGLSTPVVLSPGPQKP
# Summary of the method: as §1
# GABPA = target: T3, GABPA (Homo sapiens, UniProt Q06546 1-454)
# T3 sequence: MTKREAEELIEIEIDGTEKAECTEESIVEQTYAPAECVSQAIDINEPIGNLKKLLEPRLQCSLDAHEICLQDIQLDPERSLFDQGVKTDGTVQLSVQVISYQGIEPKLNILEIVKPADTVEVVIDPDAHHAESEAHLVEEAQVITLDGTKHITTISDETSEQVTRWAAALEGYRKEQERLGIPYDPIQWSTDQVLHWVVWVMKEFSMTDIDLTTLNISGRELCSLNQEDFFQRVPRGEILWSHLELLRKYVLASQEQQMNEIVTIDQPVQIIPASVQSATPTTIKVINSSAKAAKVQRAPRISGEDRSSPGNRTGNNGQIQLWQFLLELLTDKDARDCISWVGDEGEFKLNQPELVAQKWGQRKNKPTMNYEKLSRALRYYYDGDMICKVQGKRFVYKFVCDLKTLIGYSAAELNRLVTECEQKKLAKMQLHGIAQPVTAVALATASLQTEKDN
# Summary of the method: as §1
# ERG = target: T4, ERG (Homo sapiens, UniProt P11308 1-479)
# T4 sequence: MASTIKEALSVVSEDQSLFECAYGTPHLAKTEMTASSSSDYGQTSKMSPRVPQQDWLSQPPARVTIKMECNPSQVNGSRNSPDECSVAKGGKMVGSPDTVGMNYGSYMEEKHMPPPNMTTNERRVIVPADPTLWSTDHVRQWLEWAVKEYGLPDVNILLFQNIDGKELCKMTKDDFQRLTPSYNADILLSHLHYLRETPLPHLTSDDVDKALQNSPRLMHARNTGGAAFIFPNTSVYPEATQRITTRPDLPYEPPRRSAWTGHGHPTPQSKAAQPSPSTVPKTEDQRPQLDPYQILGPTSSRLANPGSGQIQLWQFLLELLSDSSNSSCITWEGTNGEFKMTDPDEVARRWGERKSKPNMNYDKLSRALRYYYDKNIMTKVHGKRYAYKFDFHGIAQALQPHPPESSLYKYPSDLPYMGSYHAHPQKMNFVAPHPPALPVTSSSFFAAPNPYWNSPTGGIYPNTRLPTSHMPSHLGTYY
# Summary of the method: as §1
# ELF1 = ELF1 (Homo sapiens, UniProt P32519 1-619)
# Sequence of ELF1 (P32519 whole entry): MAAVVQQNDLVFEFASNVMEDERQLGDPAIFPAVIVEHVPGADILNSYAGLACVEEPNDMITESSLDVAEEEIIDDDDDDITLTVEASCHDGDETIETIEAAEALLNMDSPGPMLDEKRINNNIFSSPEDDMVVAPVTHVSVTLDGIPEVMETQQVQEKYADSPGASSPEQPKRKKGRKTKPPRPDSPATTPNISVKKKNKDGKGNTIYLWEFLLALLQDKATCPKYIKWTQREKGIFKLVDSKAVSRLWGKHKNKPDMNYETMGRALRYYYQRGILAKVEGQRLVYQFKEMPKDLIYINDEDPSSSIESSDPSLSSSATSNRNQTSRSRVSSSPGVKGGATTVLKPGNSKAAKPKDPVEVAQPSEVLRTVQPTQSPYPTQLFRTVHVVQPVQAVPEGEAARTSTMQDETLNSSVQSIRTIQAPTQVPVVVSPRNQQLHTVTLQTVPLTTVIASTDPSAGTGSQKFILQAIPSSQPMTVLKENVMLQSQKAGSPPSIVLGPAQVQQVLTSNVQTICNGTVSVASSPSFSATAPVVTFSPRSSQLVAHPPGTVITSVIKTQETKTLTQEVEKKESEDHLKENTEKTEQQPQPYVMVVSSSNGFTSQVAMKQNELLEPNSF
# Summary of the method: as §1
# EHF = target: T5, EHF (Homo sapiens, UniProt Q9NZC4 1-300)
# T5 sequence: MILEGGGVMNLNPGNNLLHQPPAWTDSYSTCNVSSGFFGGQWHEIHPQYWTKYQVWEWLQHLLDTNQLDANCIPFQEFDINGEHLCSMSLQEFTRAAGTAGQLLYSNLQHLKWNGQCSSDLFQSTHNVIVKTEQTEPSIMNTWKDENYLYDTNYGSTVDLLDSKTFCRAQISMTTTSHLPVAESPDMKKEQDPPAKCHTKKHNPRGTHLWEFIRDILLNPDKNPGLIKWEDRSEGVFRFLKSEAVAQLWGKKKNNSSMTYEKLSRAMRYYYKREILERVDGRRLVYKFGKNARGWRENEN
# Summary of the method: as §1
# SPI1 = SPI1 (Homo sapiens, UniProt P17947 1-270)
# Summary of the method: as §1
# SPIB = SPIB (Homo sapiens, UniProt Q01892 1-262)
# Sequence of SPIB (Q01892 whole entry): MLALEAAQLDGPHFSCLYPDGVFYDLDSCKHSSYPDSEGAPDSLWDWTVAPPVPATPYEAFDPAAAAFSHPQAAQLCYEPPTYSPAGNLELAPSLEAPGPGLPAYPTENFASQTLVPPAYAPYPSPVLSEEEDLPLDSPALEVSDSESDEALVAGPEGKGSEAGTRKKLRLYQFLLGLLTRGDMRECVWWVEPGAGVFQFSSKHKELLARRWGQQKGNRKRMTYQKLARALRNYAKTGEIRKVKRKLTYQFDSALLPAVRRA
# Summary of the method: as §1
# ELK3 = target: T6, ELK3 (Homo sapiens, UniProt P41970 1-407)
# T6 sequence: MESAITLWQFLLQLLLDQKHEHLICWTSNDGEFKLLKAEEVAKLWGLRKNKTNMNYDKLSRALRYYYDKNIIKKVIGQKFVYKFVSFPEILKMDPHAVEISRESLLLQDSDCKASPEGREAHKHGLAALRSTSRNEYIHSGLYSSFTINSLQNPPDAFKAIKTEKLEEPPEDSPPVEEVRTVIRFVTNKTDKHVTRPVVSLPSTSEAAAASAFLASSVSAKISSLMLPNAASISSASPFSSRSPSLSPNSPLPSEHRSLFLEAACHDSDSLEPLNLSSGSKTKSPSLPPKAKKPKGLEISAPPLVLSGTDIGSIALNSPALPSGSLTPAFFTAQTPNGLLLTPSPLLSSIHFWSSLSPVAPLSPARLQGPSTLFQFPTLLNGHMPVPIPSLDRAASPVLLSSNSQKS
# Summary of the method: as §1
sequence,measurement,setting,value
TTGACT,binding signal,FLI1,"1.19 fold enrichment (6-mer frequency, TF over GST control)"
same,binding signal,ELK1,"1.19 fold enrichment (6-mer frequency, TF over GST control)"
same,binding signal,GABPA,"1.15 fold enrichment (6-mer frequency, TF over GST control)"
same,binding signal,ERG,"1.18 fold enrichment (6-mer frequency, TF over GST control)"
same,binding signal,ELF1,"1.15 fold enrichment (6-mer frequency, TF over GST control)"
same,binding signal,EHF,"1.06 fold enrichment (6-mer frequency, TF over GST control)"
same,binding signal,SPI1,"1.19 fold enrichment (6-mer frequency, TF over GST control)"
same,binding signal,SPIB,"1.18 fold enrichment (6-mer frequency, TF over GST control)"
same,binding signal,ELK3,"1.03 fold enrichment (6-mer frequency, TF over GST control)"
